Assay results published in article PMC12136788.
Changes are numbered by the printed parent chain. Over roughly 5,800 sequences, “enrichment r” has its median near 0.68; the highest 2% begin near 11. The sample holds the highest values, similar sequences and a random draw of the others, so the mix is not that of the screen.

B1: chr1:93180074:93180188:-|CDS|ENSG00000117500|unk|total|mutant (ssRNA)
RNA: GGGAGUUCUACAGUCCGACGAUCCUGGCCGCUCUGCCUCCGGUGCUGCUGCCUGGGGCGGCCGGCUUCACACCUUCCCUCGACCGCGACUUCACCUUUACCCUUCCCGCCGGCCAGAAGGAGUGCUUCUACCAGCCCAUGCCCCAACAGAGGAUUGAGCAUCA
B2: chr11:11963431:11963477:-|3pUTR|ENSG00000050165|msi1_unk|FALSE|overlapping (ssRNA)
RNA: GGGAGUUCUACAGUCCGACGAUCUUGACACUGUCCCUCUUUGGCAGUUGCAUUAGUAACUUUGAAAGGUAUAUGACUGAGCGUAGCAUACAGGUUAACCUGCAGAAACAGUACUUAGGUAAUUGUAGGGCGAGGAUUAUAAAUCAACAGAGGAUUGAGCAUCA
B3: ENSG00000124766:be:win_3001|3pUTR|ENSG00000124766|bound_else_gene|NA|bound_elsewhere_windowed (ssRNA)
RNA: GGGAGUUCUACAGUCCGACGAUCUUUUUUUGGUAGUUGUUGUUACCCACGCCAUUUUACGUCUCCUUCACUGAAGGGCUAGAGUUUUAACUUUUAAUUUUUUAUAUUUAAAUGUAGACUUUUGACACUUUUAAAAAACAAAAACAACAGAGGAUUGAGCAUCA
B4: chr11:130144177:130144243:+|3pUTR|ENSG00000084234|msi1_unk|total|mutant (ssRNA)
RNA: GGGAGUUCUACAGUCCGACGAUCAUGAGGGUGUCCGCUGCUGCUUUCCUUCGGAAUCCAGUGCUUCCACAGAGAUCCGCCUGCCGCUUAUAUUUGACAUUCUUCACUGUCUGUUGUUUACCUACCGCCGCUUUUUACCGUUCACAACAGAGGAUUGAGCAUCA
B5: chr1:965281:965395:+|3pUTR|ENSG00000187961|unk|FALSE|unique (ssRNA)
RNA: GGGAGUUCUACAGUCCGACGAUCCCAUCCGUUCACGUCUCUGCAUCCAUUCCUUCAUGUCUUUAUUUAGUUGUUUAUUUAUUUAGUUAUUUAUCUUAUUUAUUGAGGGGUGAGGAGUGCCACGGCUGCCCGUUUACACCUUUACAACAGAGGAUUGAGCAUCA
B6: ENSG00000124766:be:win_2951|3pUTR|ENSG00000124766|bound_else_gene|NA|bound_elsewhere_windowed (ssRNA)
RNA: GGGAGUUCUACAGUCCGACGAUCCUUUAUUCCUUCCUUUUCCUUUUUUUCUUUUUUUUUUCUUUUUUUUUUUUUUUUUUUGGUAGUUGUUGUUACCCACGCCAUUUUACGUCUCCUUCACUGAAGGGCUAGAGUUUUAACUUUCAACAGAGGAUUGAGCAUCA
B7: chr1:965281:965395:+|3pUTR|ENSG00000187961|unk|total|mutant (ssRNA)
RNA: B5 RNA with U67C, A68C, U83C, A84C
B8: chr8:47773456:47773635:-|3pUTR|ENSG00000253729|msi1_unk|FALSE|overlapping (ssRNA)
RNA: GGGAGUUCUACAGUCCGACGAUCGUUUUUUCCUUUCAUUUUAUUCUCUUCUAGUUUUGACAUUUUAUGAUAGAUUUGCUCUCUAGAAGGAAACGUCUUUAUUUAGGAGGGCAAAAAUUUUGGUCAUAGCAUUCACUUUUGCUACAACAGAGGAUUGAGCAUCA
B9: chr2:73730642:73730743:-|CDS|ENSG00000144034|unk|FALSE|unique (ssRNA)
RNA: GGGAGUUCUACAGUCCGACGAUCUUCAGACGUAGGAAACAAUGGUUAAUGAUCUUGUGUUUUUUUUUUCAUUUUUUUUCUCUUAGAUUUCAGAGGCUUUGAAAAAAUUUGGUAUCUCAGCAAAUGACACUUCAAUUCUAAUUGCAACAGAGGAUUGAGCAUCA
B10: chr1:17407970:17408071:-|3pUTR|ENSG00000179051|msi1|FALSE|unique (ssRNA)
RNA: GGGAGUUCUACAGUCCGACGAUCGGGUACCGUUCUGCUGACCCAGCUCCCUUUAGUCACGUUUGCUUGGCUCUGGUACCAAAUAGUUGGGAUUACCGAAGAGUCCCCUUCCUUGCGUGUCAGCACGGAUGCUGUGACUGCCACCAACAGAGGAUUGAGCAUCA
B11: chr10:62095068:62095169:+|3pUTR|ENSG00000150347|msi1|total|mutant (ssRNA)
RNA: GGGAGUUCUACAGUCCGACGAUCCCAUUUGCUUCAAUUAAUUAUUUACCUUCCUGUGGAAUAAUAUAUAUAUAUAUAUUUAACCGAACCACCGACCGACCCGCCGAAUUCCGAUUAUAAAUGUGUGAGUGCAGAUUAUCCUGCCAACAGAGGAUUGAGCAUCA
B12: chr14:53043751:53043854:-|3pUTR|ENSG00000100523|unk|FALSE|unique (ssRNA)
RNA: GGGAGUUCUACAGUCCGACGAUCACUUAGAUUAAAUCUUGCUUUAUUUUUACUUUAAAAUUAGUCUUGCUAAGGCCUUAUGUUAGUUCAUACUUUCUUUUCAACAGUAAUCUUGUUUAUAAUCCAGUGUUUCUGUGUUUUAGGCAACAGAGGAUUGAGCAUCA
B13: chr10:110135209:110135310:+|3pUTR|ENSG00000148700|msi1|FALSE|bound_elsewhere (ssRNA)
RNA: GGGAGUUCUACAGUCCGACGAUCCUCUCUAUUGGAAGAUUUUUUUAAUGUUCUACAUCAUUUAUGUUGUAUUACAAUGUAUGUAGAAAUAGUAACCUGUGAACUAUGCUUUUCCAUAACUUUUUAAAAAUAUAUAUAUCUAAACAACAGAGGAUUGAGCAUCA
B14: chr15:34978960:34979061:-|3pUTR|ENSG00000198146|msi1|FALSE|unique (ssRNA)
RNA: GGGAGUUCUACAGUCCGACGAUCGCCCUCUGUAUCCAUGUACUCUGCAUCUGUGGAUUAAACCAAUUGCAGAUCAAAAAUAUUAGAAAAAAUAAAAAUAAUACAAAUAAAAAUACAGUAUAACAGUUAUUUAAAUAGCAUUUACAACAGAGGAUUGAGCAUCA
B15: chr5:72209348:72209524:+|3pUTR|ENSG00000131711|msi1_unk|FALSE|overlapping (ssRNA)
RNA: GGGAGUUCUACAGUCCGACGAUCUUAUGUCUUAUAAUCCUGCAUCACUUCUAUCCUAUCCAGUCAUAUCUAAUGUAGAAAAUUAGUUUCCAGUGAAAGUAAUAUGUAGUGCUUUUAUGAUAUUUGUGUGCAAUAUCCCCUCUUCAACAGAGGAUUGAGCAUCA
B16: chr6:133987709:133987810:+|3pUTR|ENSG00000028839|unk|FALSE|unique (ssRNA)
RNA: GGGAGUUCUACAGUCCGACGAUCAAUAACAAAUAGGAAUUUUUUUUCUUGCAGAUUAGAAAUAAAAACGUGUAUAUAAACUCUAGGGAACCAGACUAGAAGUUUAUAGAUAAAGGAUAAUGUUUUAUGUUGCUAAUUUAAUAUCAACAGAGGAUUGAGCAUCA
B17: chr10:62095068:62095169:+|3pUTR|ENSG00000150347|msi1|FALSE|unique (ssRNA)
RNA: GGGAGUUCUACAGUCCGACGAUCCCAUUUGCUUCAAUUAAUUAUUUACCUUCCUGUGGAAUAAUAUAUAUAUAUAUAUUUAAUAGAACCAUAGAUAGACUAGUAGAAUUUAGAUUAUAAAUGUGUGAGUGCAGAUUAUCCUGCCAACAGAGGAUUGAGCAUCA
B18: chr6:142752714:142752806:-|3pUTR|ENSG00000010818|msi1_unk|total|mutant (ssRNA)
RNA: GGGAGUUCUACAGUCCGACGAUCUUUUCUUUACUUUGCUUAUAUUCUUAUAAGCAUUUUUCCGCAGUAAUUUGUACAUAUUUCCGAAUUUGUGUAUCUGCUUUGUAAUAAAUGUAAUUUCUUUCCUUUUUUGGACACUUGGAUCAACAGAGGAUUGAGCAUCA

Molecular target: T1, UNK ZnF1-6 (called full-length) (human, UniProt Q9C0B0 30-357)
T1 sequence: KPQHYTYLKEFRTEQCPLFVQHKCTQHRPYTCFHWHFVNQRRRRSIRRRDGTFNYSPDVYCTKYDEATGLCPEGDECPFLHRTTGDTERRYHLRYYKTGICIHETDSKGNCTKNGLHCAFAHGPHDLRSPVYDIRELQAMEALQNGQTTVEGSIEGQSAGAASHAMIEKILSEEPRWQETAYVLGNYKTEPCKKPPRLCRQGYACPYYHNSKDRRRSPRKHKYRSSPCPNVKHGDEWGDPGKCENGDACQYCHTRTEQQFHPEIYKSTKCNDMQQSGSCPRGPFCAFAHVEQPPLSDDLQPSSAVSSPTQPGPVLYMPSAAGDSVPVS
Test: nsRBNS (natural sequence RNA bind-n-seq); RBNS binding buffer (assumed for nsRBNS): 25 mM Tris pH 7.5, 150 mM KCl, 3 mM MgCl2, 0.01% Triton X-100, 500 ug/ml BSA, 20 U/ml SUPERase-In, 4 C; UNK is unkempt and MSI1 is Musashi-1; names of the RNAs are library labels; protein concentration not given here; high values mean tight binding

Row | Binder | binding signal
1 | B1 | 0.868 enrichment R
2 | B2 | 0.884 enrichment R
3 | B3 | 4.11 enrichment R
4 | B4 | 0.644 enrichment R
5 | B5 | 199 enrichment R
6 | B6 | 35.6 enrichment R
7 | B7 | 5.63 enrichment R
8 | B8 | 5.42 enrichment R
9 | B9 | 1.44 enrichment R
10 | B10 | 2 enrichment R
11 | B11 | 2.12 enrichment R
12 | B12 | 15 enrichment R
13 | B13 | 7.46 enrichment R
14 | B14 | 22.2 enrichment R
15 | B15 | 1.93 enrichment R
16 | B16 | 2.44 enrichment R
17 | B17 | 15.6 enrichment R
18 | B18 | 0.576 enrichment R
